Counter-ions that a name gives are not always drawn. Among all 1,700 compounds or so, about 15 (0.9%) showed activity. This excerpt belongs to a sample that is enriched for actives. Values without a mark were called inactive.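 The calls were made as follows: active = infection cut by 80% or more with cell growth above 90% in both runs; inactive = the rest.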
Tested on: HSV-1 strain 17 YFP-ICP4 in A549
Test: HSV-1 infection relative to DMSO (ICP4-YFP per H2B-RFP signal); higher = more viral infection (less antiviral activity), active = hit call of the paper
Conditions: 10 µM; 48 h; MOI: 0.1
Method: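 Selleck FDA-approved library (L1300) screened in duplicate at 10 µM on A549 H2B-mRuby cells in 384-well plates, infected with HSV-1 strain 17 YFP-ICP4 at MOI 0.1 one hour before drug addition. Imaged after 2 days at 37°C. Cell growth (H2B-RFP) and infection (ICP4-YFP) are expressed as % of DMSO-treated wells. Hits: growth >90% and infection <20% of DMSO.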

**Q.** CCNC1(C(N)=O)CCN(c2ncnc3c2nc(-c2ccccc2Cl)n3-c2ccc(Cl)cc2)CC1 was tested. Which HSV-1 infection did it give?
**A.** 105%

**Q.** How did the HSV-1 infection turn out when O=C1C(CC[S+]([O-])c2ccccc2)C(=O)N(c2ccccc2)N1c1ccccc1 (racemic) [(+/-)-Sulfinpyrazone] was run?
**A.** 111%

**Q.** Which HSV-1 infection does the source give for C=CN1CCCC1=O.II [Povidone iodine] here?
**A.** 108%

**Q.** How did the HSV-1 infection turn out when CCCCCOc1ccccc1/C(=C\SC)n1ccnc1 [Neticonazole Hydrochloride] was run?
**A.** 61.4%

**Q.** Which HSV-1 infection does the source give for CC(C)(C)C#Cc1cc(N(C(=O)[C@H]2CC[C@H](C)CC2)[C@H]2CC[C@H](O)CC2)c(C(=O)O)s1 [Lomibuvir (VX-222, VCH-222)] here?
**A.** 130%

**Q.** How did the HSV-1 infection turn out when COc1cc2c(cc1OC)CN(CCc1ccc(NC(=O)c3cccc4c(=O)c5cccc(OC)c5[nH]c34)cc1)CC2 was run?
**A.** 135%

**Q.** How did the HSV-1 infection turn out when COC(=O)N[C@H](C(=O)N1CC2(CC2)C[C@H]1c1nc(-c2ccc3c(c2)C(F)(F)c2cc(-c4ccc5[nH]c([C@@H]6[C@H]7CC[C@H](C7)N6C(=O)[C@@H](NC(=O)OC)C(C)C)nc5c4)ccc2-3)c[nH]1)C(C)C [Ledipasvir (GS5885)] was run?
**A.** 105%

**Q.** With CCCCC[C@](C)(O)/C=C/[C@@H]1[C@@H](C/C=C\CCCC(=O)O)[C@@H](O)C[C@H]1O [Carboprost] as the compound, how does the HSV-1 infection read?
**A.** 117%

**Q.** With Nc1ncn([C@@H]2O[C@H](CO)[C@@H](O)[C@H]2O)c(=O)n1 [Azacitidine] as the compound, how does the HSV-1 infection read?
**A.** 5.54% (active)

**Q.** Nc1nc(Cl)nc2c1ncn2[C@H]1C[C@H](O)[C@@H](CO)O1 [Cladribine] was tested. Which HSV-1 infection did it give?
**A.** 22.3%

**Q.** Which HSV-1 infection does the source give for Nc1ncn([C@H]2C[C@H](O)[C@@H](CO)O2)c(=O)n1 [Decitabine] here?
**A.** 7.64% (active)

**Q.** With NC(=O)c1ncn([C@@H]2O[C@H](CO)[C@@H](O)[C@H]2O)c1O [Mizoribine] as the compound, how does the HSV-1 infection read?
**A.** 89.7%

**Q.** Nc1ccn([C@H]2CC[C@@H](CO)O2)c(=O)n1 [Zalcitabine] was tested. Which HSV-1 infection did it give?
**A.** 98.8%

**Q.** How did the HSV-1 infection turn out when NC(=O)c1ncn([C@@H]2O[C@H](CO)[C@@H](O)[C@H]2O)c1N [AICAR (Acadesine)] was run?
**A.** 67.6%

**Q.** With CC#CC(=O)N1CCC[C@H]1c1nc(-c2ccc(C(=O)Nc3ccccn3)cc2)c2c(N)nccn12 [Acalabrutinib (ACP-196)] as the compound, how does the HSV-1 infection read?
**A.** 98.3%

**Q.** With CNC(=O)CN(CCN(CCN(CC(=O)[O-])CC(=O)NC)CC(=O)[O-])CC(=O)[O-].O.[Gd+3] [Gadodiamide Hydrate] as the compound, how does the HSV-1 infection read?
**A.** 108%

**Q.** With COc1ccc(C[C@@H](C)NC[C@H](O)c2ccc(O)c(NC=O)c2)cc1 [Arformoterol Tartrate] as the compound, how does the HSV-1 infection read?
**A.** 112%

**Q.** With Cn1cnc2c(F)c(Nc3ccc(Br)cc3Cl)c(C(=O)NOCCO)cc21 [Selumetinib (AZD6244)] as the compound, how does the HSV-1 infection read?
**A.** 52.5%

**Q.** CNCc1cc(-c2ccccc2F)n(S(=O)(=O)c2cccnc2)c1 [Vonoprazan Fumarate (TAK-438)] was tested. Which HSV-1 infection did it give?
**A.** 95.8%

**Q.** How did the HSV-1 infection turn out when CCCNS(=O)(=O)Nc1ncnc(OCCOc2ncc(Br)cn2)c1-c1ccc(Br)cc1 [Macitentan] was run?
**A.** 93.1%

**Q.** C[C@@H](O)[C@H]1C(=O)N2C(C(=O)OCOC(=O)C(C)(C)C)=C(SC3CN(C4=NCCS4)C3)[C@H](C)[C@H]12 [Tebipenem Pivoxil] was tested. Which HSV-1 infection did it give?
**A.** 92.2%

**Q.** With CC1CCC(C(C)C)C(O)C1 (single isomer, unassigned; (-)) [(-)-Menthol] as the compound, how does the HSV-1 infection read?
**A.** 99.1%

**Q.** For CC(C)[C@H](N)C(=O)OCC(CO)OCn1cnc2c(=O)[nH]c(N)nc21 (stereo not given in full) [Valganciclovir HCl], which HSV-1 infection is on record?
**A.** 2.02% (active)

**Q.** Nc1ccn(C[C@@H](CO)OCP(=O)(O)O)c(=O)n1 [Cidofovir] was tested. Which HSV-1 infection did it give?
**A.** 45.8%

**Q.** How did the HSV-1 infection turn out when Nc1nc2c(ncn2COCCO)c(=O)[nH]1 [Aciclovir] was run?
**A.** 3.03% (active)

**Q.** C[C@H](Cn1cnc2c(N)ncnc21)OCP(=O)(O)O [Tenofovir] was tested. Which HSV-1 infection did it give?
**A.** 119%

**Q.** For CC(C)[C@H](N)C(=O)OCCOCn1cnc2c(=O)nc(N)[nH]c21 [Valaciclovir HCl], which HSV-1 infection is on record?
**A.** 4.82% (active)

**Q.** Which HSV-1 infection does the source give for Nc1nc2c(ncn2COC(CO)CO)c(=O)[nH]1 [Ganciclovir] here?
**A.** 2.93% (active)

**Q.** C=C1[C@H](CO)[C@@H](O)C[C@@H]1n1cnc2c(=O)[nH]c(N)nc21 [Entecavir Hydrate] was tested. Which HSV-1 infection did it give?
**A.** 12.1% (active)

**Q.** For O=c1[nH]cnc2c1ncn2[C@H]1CC[C@@H](CO)O1 [Didanosine], which HSV-1 infection is on record?
**A.** 112%

**Q.** For C=C1[C@H](CO)[C@@H](O)C[C@@H]1n1cnc2c(=O)[nH]c(N)nc21 [Entecavir], which HSV-1 infection is on record?
**A.** 7.02% (active)

**Q.** How did the HSV-1 infection turn out when O=c1[nH]cnc2c1ncn2[C@@H]1O[C@H](CO)[C@@H](O)[C@H]1O [Inosine] was run?
**A.** 82.6%

**Q.** Which HSV-1 infection does the source give for N/N=c1\[nH][nH]/c(=N\N)c2ccccc12 [Dihydralazine sulphate] here?
**A.** 123%

**Q.** C1CNCCNCCNCCN1 [Cyclen] was tested. Which HSV-1 infection did it give?
**A.** 105%

**Q.** With C=C1CCN([C@H](C)[C@](O)(Cn2cncn2)c2ccc(F)cc2F)CC1 [Efinaconazole] as the compound, how does the HSV-1 infection read?
**A.** 93.8%
